Source: PubChem BioAssay (NCATS)
Inconclusive results are not listed. The source made the active and inactive calls. Calls follow the shape of the dose curve; as a rule, active = well fitted inhibition curve with a large enough effect; inconclusive = small, poorly fitted or top-dose-only effect; inactive = flat fitted curve, though single readings scatter.

Each molecule was assayed against Calcium and integrin-binding protein 1 (Homo sapiens) (UniProt Q99828) (assay: Primary qHTS for Identification of Calcium Integrin Binding Protein 1 (CIB1) Competitor (AID 1508620;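 also: GST tagged CIB1 binding a fluorescein labelled alphaIIb integrin peptide tracer; top concentration of the series differs between compounds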)). Conditions: CIB1-GST / FITC-alphaIIb peptide fluorescence polarization; series mostly up to 114 µM; activity change, negative = inhibition: at the top concentration.
Calcium and integrin-binding protein 1 (Homo sapiens), sequence (Q99828 whole entry, looked up): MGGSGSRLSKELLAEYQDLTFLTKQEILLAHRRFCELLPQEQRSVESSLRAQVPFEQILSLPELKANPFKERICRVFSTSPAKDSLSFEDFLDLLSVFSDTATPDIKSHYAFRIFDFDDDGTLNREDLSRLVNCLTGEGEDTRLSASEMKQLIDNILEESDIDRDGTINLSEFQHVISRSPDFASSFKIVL
Procedure, shortened: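 Fluorescence polarization competition: CIB1-GST (1 uM final) preincubated with compound 15 min at room temperature, then FITC-labeled alphaIIb peptide (100 nM final) added for another 15 min. Polarization read at Ex 480/Em 540.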
% is scaled to controls: 0 for no effect and ±100 for the full control effect.

Structure (SMILES) | activity change, negative = inhibition
CC(C)(C)NC(=O)Nc1nnc(-c2ccncc2)s1 | -3.34% (inactive)
O=C(C1CCN(c2nc(-c3ccc(Br)cc3)cs2)CC1)N1CCNCC1 | -5.33% (inactive)
O=C(Cn1cc(CNC(=O)c2ccccc2)nn1)Nc1cc(C(F)(F)F)ccc1Cl | 0.989% (inactive)
c1nc(NCC2CCCCC2)c2cc(-c3ccc4c(c3)OCO4)ccc2n1 | 21.6% (inactive)
Cc1cnc(N2CCC(C(N)=O)CC2)nc1-c1cccc(N(C)C)c1 | -1.73% (inactive)
COc1ccc(C2Nc3ccccc3C(=O)N2Cc2cccnc2)cc1COc1ccc(NC(C)=O)cc1 (centres undefined) | 1.98% (inactive)
COc1cc2ncnc(N(C)Cc3csc(C)n3)c2cc1-c1ccc2c(c1)OCO2 | 0.265% (inactive)
CC(C)(C)OC(=O)N1CCN(c2ccc(NCc3ccc(-c4ccc(C#N)cc4)o3)cn2)CC1 | -1.79% (inactive)
CN(C)c1ccc(C(=O)NCC(=O)OC(C(=O)Nc2cc(C(F)(F)F)ccc2Cl)c2ccccc2)cc1 (centres undefined) | 5.84% (inactive)
Cc1ccnc(NC(=S)N2CCN(c3ccc(N)cc3)CC2)c1 | -9.23% (inactive)
O=C(O)c1c(-c2ccccc2)no[n+]1[O-] | 3.65% (inactive)
O=C1CCCC2=C1C(c1ccc(F)cc1)N=C(Nc1nc3ccccc3o1)N2 (centres undefined) | 0.0166% (inactive)
Cc1c(P(=S)(c2ccccc2)c2ccccc2)c2ccccc2n1C(=O)Cc1ccccc1 | 0.757% (inactive)
Oc1ccc(CNc2cccc(C(F)(F)F)c2)c2cccnc12 | 15% (inactive)
COc1ccc(C2Nc3ccccc3C(=O)N2Cc2ccco2)cc1COc1c(C)cc(NC(C)=O)cc1C (centres undefined) | -7.34% (inactive)
COc1ccc(-c2csc(N3CCC(C(N)=O)CC3)n2)cc1 | -3.29% (inactive)
Cc1cc(C)nc(NC(=S)N2CCN(c3cccc4nccn34)CC2)c1 | -6.15% (inactive)
Cc1ccc(OCCn2c(CCNC(=O)c3ccc(Br)o3)nc3ccccc32)cc1 | -1.02% (inactive)
O=C(Nc1ccc(-n2cncn2)c(C(F)(F)F)c1)Nc1nnc(-c2ccncc2)s1 | 9.14% (inactive)
O=C(O)c1ccc(-n2cccc2/C=C2\SC(=O)N(Cc3ccc(Cl)cc3)C2=O)cc1 | 6.26% (inactive)

Structure (SMILES) | activity change, negative = inhibition
CC(C)(C)OC(=O)N1CCN(c2ccc(OCc3ccc(-c4ccc(C#N)cc4)o3)cc2)CC1 | -9.52% (inactive)
CC(=O)NCc1cc(Cl)c2cccnc2c1O | -9.71% (inactive)
C=CCNc1nnc(-c2cccc3ccccc23)o1 | 0.526% (inactive)
NC(=O)C1CCN(c2nc(-c3ccc([N+](=O)[O-])cc3)cs2)CC1 | 9.56% (inactive)
COc1cccc(CNc2ccc(S(=O)(=O)Nc3ncccn3)cc2)c1O | 1.42% (inactive)
CN(CCc1cccs1)c1ncnc2ccc(-c3ccc4c(c3)OCO4)cc12 | 3.79% (inactive)
CC(C)(C)OC(=O)N1CCN(c2ccc(NCc3cc(-c4ccc(C#N)cc4)co3)cc2)CC1 | 3.56% (inactive)
O=C(NCC#CCSc1nnc(-c2cccc3ccccc23)o1)c1cccs1 | 4.13% (inactive)
CCOC(=O)C1CCN(C(=O)C2(NC(=O)Nc3ccccc3Cl)CCCCC2)CC1 | 1.89% (inactive)
CC(C)Oc1ccc(-c2csc(N3CCC(C(N)=O)CC3)n2)cc1 | -0.484% (inactive)
Cc1ccc(-c2ccc(=O)n(CC(=O)NCCc3ccccc3)n2)cc1 | 0.999% (inactive)
O=C(O)c1ccc2c(c1)C(=O)N([C@]1(C(=O)O)CC1c1ccccc1)C2=O (some centres undefined) | 6.55% (inactive)
c1cncc(-c2ccc(CNc3nc(N4CCCC4)nc4ccccc34)cc2)c1 | 14.6% (inactive)
Cc1ccc(OCCn2c(CCNC(=O)c3cccc4cc[nH]c34)nc3ccccc32)cc1 | 5.56% (inactive)
COc1ccc(C2Nc3ccccc3C(=O)N2Cc2cccnc2)cc1COc1c(C)cccc1C (centres undefined) | -3.08% (inactive)
CCN(Cc1ccccc1)c1ccc(Br)cn1 | -1.61% (inactive)
N#Cc1c(-c2ccccc2C(F)(F)F)nc2ccccc2c1NCc1ccc(-c2cccnc2)cc1 | 18.7% (inactive)
COc1cccc(CNc2ccc(S(=O)(=O)Nc3ccccn3)cc2)c1O | -3.9% (inactive)
O=P(c1ccccc1)(c1ccccc1)c1cnc2ccccn12 | -1.31% (inactive)
